Screening data (PubChem)
This is a sample that favours compounds with a hit; in the whole collection about 0.85% have one here.
Tb PGK inh = T. brucei PGK inhibition | P07378 | PGK/GAPDH coupled, Kinase-Glo luminescence, 60 min | Potency, µM (doses to about 57.5 µM), without a hit: top-dose activity change, negative = inhibition, usual class: inhibitors | actives 0.043% (n = 380,000) | AID 602233; further: nearly all actives have a fitted effect of over 60% in size
Target sequence (P07378 whole entry, looked up): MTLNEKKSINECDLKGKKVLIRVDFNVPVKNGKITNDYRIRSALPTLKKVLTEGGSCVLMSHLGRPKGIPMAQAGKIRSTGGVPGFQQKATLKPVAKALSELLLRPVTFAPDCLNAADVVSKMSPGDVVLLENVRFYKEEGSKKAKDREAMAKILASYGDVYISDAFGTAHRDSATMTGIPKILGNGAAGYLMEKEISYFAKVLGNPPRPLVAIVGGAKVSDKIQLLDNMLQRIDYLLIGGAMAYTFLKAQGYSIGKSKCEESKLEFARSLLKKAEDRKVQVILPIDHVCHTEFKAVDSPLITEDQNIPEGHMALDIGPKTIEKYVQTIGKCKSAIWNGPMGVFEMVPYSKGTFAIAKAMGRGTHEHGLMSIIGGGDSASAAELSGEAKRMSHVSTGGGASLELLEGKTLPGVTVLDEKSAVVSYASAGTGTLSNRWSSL
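Luminescent ATP detection (Kinase-Glo Plus) follows a 60-minute room-temperature incubation, with wells lacking PGK as controls. Buffer: 100 mM TEA (pH 7.6), 5 mM MgCl2, 0.01% Tween-20. Coupling enzyme GAPDH (100 nM final) supplies unstable 1,3-BPG in-well.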
GLS inhibitor = glutaminase GLS (human) inhibition. actives 0.21% (n = 410,000). O94925. GLS enzymatic activity, qHTS titration. AID 624170. Potency, µM (doses to about 45.5 µM), for inactives: at the highest dose activity change, negative = inhibition, hits mostly inhibitors
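Enzyme dispensed in phosphate buffer (45 mM, pH 8.2, 0.02% Tween-20), compounds pinned in, then 1 mM L-glutamine solution and the glutamate oxidase–HRP–Amplex Red mix added; fluorescence read immediately and again after 30 min at room temperature.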
RECQ1 inh-1 = RECQ1 (human) helicase inhibition | P46063 | AID 2549 | actives 0.54% (n = 240,000) | RECQ1 DNA unwinding, red fluorescence kinetic read | Potency, µM (series often up to 57.3 µM), for the others: top-dose activity, negative = inhibition, usual class: inhibitors;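 further: plate controls were vehicle for no effect and no enzyme for full effect; nearly all actives have a fitted effect of over 30% in size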
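RECQ1T1 50 nM; forked duplex (20 bp + 30-nt ss tails) 200 nM, ATP 2 mM final; pH 8.0, 2 mM MgCl2, 2.5 ug/ml poly(dI-dC); 15 min compound preincubation; discontinuous kinetic read over 2 h at RT.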
BLM inh = Bloom syndrome helicase (human) inhibition. recombinant BLM DNA unwinding, fluorescence dequenching. Potency, µM (series often up to 56.1 µM), without a hit: at the highest dose activity change, negative = inhibition, most hits filed as inhibitors. actives 0.2% (n = 350,000);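 further: plate controls were vehicle for no effect and no enzyme for full effect; nearly all actives have a fitted effect of over 35% in size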
TDP1 block = inhibitors of human tyrosyl-DNA phosphodiesterase TDP1 | Q9NUW8 | recombinant TDP1, AlphaScreen DNA substrate cleavage | actives 0.28% (n = 350,000) | Potency, µM (doses to about 130 µM), for the others: top-dose activity change, negative = inhibition, usual class: inhibitors; further: nearly all actives have a fitted effect of over 40% in size
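Tdp1 1 nM final; 15 min RT w/ cpd; substrate 15 nM, 5 min; beads 10 ug/ml, 10 min; AlphaScreen read. Neg ctrl: no enzyme.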
APE1 inh = inhibitors of human APE1 endonuclease; P27695; actives 0.35% (n = 350,000); AID 2517; recombinant APE1, TAMRA/BHQ-2 abasic DNA cleavage fluorescence; Potency, µM (titrated, usually from 65.8 µM), for the others: top-dose activity change, negative = inhibition, usual class: inhibitors;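 further: plate controls were vehicle for no effect and reference inhibitor for full effect; nearly all actives have a fitted effect of over 55% in size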
Target sequence (P27695 whole entry, looked up): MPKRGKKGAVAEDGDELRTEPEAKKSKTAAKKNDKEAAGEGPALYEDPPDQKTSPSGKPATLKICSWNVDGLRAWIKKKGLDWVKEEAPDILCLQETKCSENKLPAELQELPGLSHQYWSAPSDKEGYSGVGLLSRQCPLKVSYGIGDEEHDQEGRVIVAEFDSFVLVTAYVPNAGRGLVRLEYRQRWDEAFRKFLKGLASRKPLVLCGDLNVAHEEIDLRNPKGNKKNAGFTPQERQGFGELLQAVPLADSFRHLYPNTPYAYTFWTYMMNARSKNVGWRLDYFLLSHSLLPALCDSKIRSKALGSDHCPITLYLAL
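Measures dequenching upon AP-site incision of a 5'-TAMRA/3'-BHQ-2 THF-containing duplex, 50 nM; human APE1 0.75 nM after 15 min room-temperature exposure to compound; kinetic three-point read at one-minute spacing.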
RECQ1 conf = confirmation of human RECQ1 helicase inhibitors; shares compounds with RECQ1 inh-1; RECQ1 helicase DNA unwinding, fluorescence; Potency, µM (doses to about 229 µM), inactives show top-dose activity change, negative = inhibition, hits mostly inhibitors; actives 28% (n = 610); AID 2708; further: nearly all actives have a fitted effect of over 45% in size
ADP FP counter = displaces ADP in a fluorescence polarization counter-screen for RECQ1 hits; AID 2711; actives 27% (n = 530); ADP fluorescence polarization displacement counterscreen; shares compounds with RECQ1 inh-1; Potency, µM (titrated, usually from 228 µM), for inactives: top-dose activity change, negative = inhibition, hits mostly inhibitors; further: nearly all actives have a fitted effect of over 45% in size
RECQ1 inh-2 = confirmation of human RECQ1 helicase inhibitors. actives 15% (n = 1,100). Potency, µM (series often up to 119 µM), for the others: at the top dose activity, negative = inhibition, most hits filed as inhibitors. recombinant RECQ1 DNA unwinding, red fluorescence. AID 504841. shares compounds with RECQ1 inh-1; further: nearly all actives have a fitted effect of over 50% in size
* hit, by the source's call; i = inactive; ? = inconclusive; / = no result shown; ! = a repeat was not active; [ ] = dose if it differs, or a comment. The call rests on the fitted dose curve; in most records, active means well fitted curve in the direction sought with a large enough effect; inconclusive means small, poorly fitted or top-dose-only effect, or another doubt; inactive means no such curve, though single readings can be large; an effect the other way counts as inactive or inconclusive. Unless noted, on the % scale 0 is the no-effect control and ±100 the full control effect; potency means the concentration at half of the fitted maximal effect.

SMILES	Tb PGK inh	GLS inhibitor	RECQ1 inh-1	BLM inh	TDP1 block	APE1 inh	RECQ1 inh-2	others
COC1CC2CCC(C)[C@](O)(O2)C(=O)C(=O)N2CCCCC2C(=O)OC(C(C)CC2CCC(O)C(OC)C2)CC(=O)C(C)/C=C(/C)C(O)C(OC)C(=O)C(C)CC(C)C=CC=C/C=C\1C (some centres not stated)	/	-2.9%	/	-4.3%	/	/	/
OC[C@@H]1O[C@H](O)[C@H](O)[C@@H](O)[C@@H]1O	/	/	4.6%	-0.2%	12.8%	22.9%	/
O=C(O)CCC(=O)N1CCc2cc(S(=O)(=O)N3CCCCC3)ccc21	2.1%	-14.8%	9.4%	-3.0%	2.0%	6.4%	/	RECQ1 conf=-1.9%;ADP FP counter=11.6%
Cc1cc(C)nc(NN2C(=O)/C(=C/c3ccccc3)SC2=S)n1	-10.1%	-8.2%	-6.4%	-1.0%	-7.8%	0.0%	/
O=C(NCC1CC1)c1ccc2nc(-c3ccoc3)c(-c3ccoc3)nc2c1	/	/	/	/	1.5%	/	/
CCCc1cc(=O)oc2cc(C)c(CN3CCCC3)c(O)c12	-4.7%	10µM*	12.6µM*	25.1µM*	/	?	?
CCCN(CCC)C(=O)c1ccc2c(=O)n(Cc3ccco3)c(=S)[nH]c2c1	-8.8%	2.0%	?	?	0.0%	?	-15.2%
Cc1ccc(NC(=O)c2c3c(nc4ccccc24)CCC3)cc1S(=O)(=O)N(C)C	-2.0%	-2.6%	?	-12.0%	-10.8%	?	?
O=C(CN(c1ccccc1)S(=O)(=O)c1ccccc1)NCCSCc1ccco1	-7.6%	4.6%	14.1µM*	-27.1%	28.2µM*	7.94µM*	?	RECQ1 conf=50.1µM*;ADP FP counter=50.1µM*
Cc1cc(C(=O)CSc2nnc(-c3ccccc3)n2-c2ccccc2)c(C)n1-c1ncn[nH]1	-6.3%	?	35.5µM*	-11.0%	-11.1%	1.1%	?
CCNc1cccc(S(=O)(=O)N2CCN(S(=O)(=O)c3ccc4c(c3)OCCO4)CC2)c1	/	/	/	/	-4.5%	/	/
CCOC(=O)CSc1nc2cc(OC)c(OC)cc2cc1C#N	/	/	/	/	-0.3%	/	/
C/C=C/C/C=C/CCC(=O)[C@H]1O[C@H]1C(N)=O	/	/	-7.0%	/	7.3%	2.5%	/
COc1cc(-c2ccc(-[n+]3nc(-c4ccccc4)nn3-c3ccc([N+](=O)[O-])cc3)c(OC)c2)ccc1-[n+]1nc(-c2ccccc2)nn1-c1ccc([N+](=O)[O-])cc1	/	-0.7%	/	-0.7%	/	/	/
CCNc1nc(C#N)nc2c1ncn2-c1cccc(Cl)c1	/	/	/	/	-1.0%	/	/
CCN(CC)c1ccc(/C=N/NC(=S)NCc2ccccc2)cc1	-4.1%	24.6%	7.08µM*	-8.4%	9.3%	-0.5%	/	RECQ1 conf=-7.3%[114 µM];ADP FP counter=6.6%[91.9 µM]
O=C1C=C(N(CCO)Cc2ccccc2)c2ccccc2C1=O	?	5.4%	?	?	0.0%	-1.5%	?
CC(C)(C)c1ccc(C(=O)NCC(=O)OC(C(=O)Nc2cc(C(F)(F)F)ccc2Cl)c2ccccc2)cc1 (configuration not stated)	/	/	/	/	0.4%	/	/
C/C(C/C(C)=C1/SC(=S)NC1=O)=C1\SC(=S)NC1=O	?	-26.0%	14.1µM*	95.9%	/	?	/	RECQ1 conf=?
COc1ccccc1-n1c(SCC(=O)Nc2ccccc2C)nc(O)cc1=O	0.3%	-3.7%	10µM*	-16.2%	-7.3%	1.6%	-7.0%	RECQ1 conf=11.4%[114 µM];ADP FP counter=12.1%[91.9 µM]
CNC(=O)COC(=O)c1c2c(nc3ccccc13)CCC2	-2.7%	?	?	-12.2%	/	-5.5%	?
COc1ccc(C2c3c(nc(CCc4ccccc4)[nH]c3=O)Oc3ccc4ccccc4c32)cc1OC (configuration not stated)	/	/	/	/	1.0%	/	/
Nc1cc2nc3ccccc3oc-2cc1=O	-4.2%	2.0%	?	-13.9%	-7.6%	1.1%	?
CCn1c(=O)c(=O)[nH]c2cc(C(=O)N3CCN(c4ccccc4F)CC3)ccc21	2.9%	4.2%	25.1µM*	-3.1%	2.1%	0.3%	79.4µM*
COc1cc(/C=C(/C#N)c2nc3ccccc3[nH]2)ccc1OCc1ccc(C(=O)O)o1	i	?	-1.3%	-0.2%	-3.8%	-4.4%	/
SMILES	Tb PGK inh	GLS inhibitor	RECQ1 inh-1	BLM inh	TDP1 block	APE1 inh	RECQ1 inh-2	others
c1ccc(Nc2cccc3c(Nc4ccccc4)cccc23)cc1	-0.4%	15.2%	?	-19.7%	9.6%	-7.1%	-14.8%
N#Cc1c(-c2ccc(C(F)(F)F)cc2)no[n+]1[O-]	/	/	/	/	/	-2.0%	/
CN(C)c1ccc(/C=C2\SC(=S)N(Nc3ncc(C(F)(F)F)cc3Cl)C2=O)cc1	-12.1%	-0.3%	10µM*	-11.3%	3.1%	-1.5%	/	RECQ1 conf=7.94µM*;ADP FP counter=14.0%[91.9 µM]
CCCN1CNc2c(c(=O)[nH]c(=S)n2CCc2ccc(C)cc2C)C1	/	/	/	/	-0.6%	/	/
CCn1c(=O)c(C(=O)NNS(=O)(=O)c2ccc(Br)cc2)c(O)c2ccccc21	-11.3%	19.1%	?	-15.1%	7.6%	8.4%	?
Cc1cc(NS(=O)(=O)c2ccc3c(c2)CCC(=O)N3)ccc1F	/	/	/	/	0.9%	/	/
O=C(O)CCC(=O)N1CCc2cc(S(=O)(=O)N3CC=C(c4ccccc4)CC3)ccc21	-1.3%	0.1%	-16.9%	-6.5%	/	-5.6%	/	RECQ1 conf=-2.6%;ADP FP counter=?
C=C(C)CC(C)(C)C	/	/	14.8%	1.9%	6.2%	12.0%	/
